Sampled rows, rich in hits. Any-hit rate of the full collection: about 2.1%.
CF NFkB block – inhibitors of cystic fibrosis induced NF-kB; KKLEB NF-kB-GFP reporter, PAF-induced, GFP fluorescence overnight; inhibition, % at 5 µM; 0.86% of 360,000 active;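 active means at least 50% inhibition at 5 µM, scaled per plate between neutral and stimulator controls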;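 further: PAF is a Pseudomonas aeruginosa culture filtrate used as stimulus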
PAX8 reporter – PAX8 transcriptional activity inhibition. RMG-I TPO-luciferase reporter, SteadyGlo, 24 h. inhibition, % at 12.6 µM. 1.2% of 360,000 active;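 active means mean replicate inhibition at least 60% with every replicate also reaching 60%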;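 further: luciferase light reporting Pax8 driven TPO promoter activity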
KKLEB cytotox – reduces viability of KKLEB cystic fibrosis airway cells | activity change (cytotoxicity), % at 5 µM | KKLEB CF airway cells viability, ATPlite luminescence, overnight; stronger effect = lower value; cells stimulated with P. aeruginosa culture filtrate | 0.36% of 360,000 active;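 active means corrected activity change at or below -50% at 5 µM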
HIF-2a inh – blocks HIF-2a reporter activity; inhibition, % at 18.8 µM; 786-0 RCC cells HIF-2a reporter, luciferase luminescence, overnight; 0.72% of 360,000 active;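 active means inhibition of the luminescence signal of 40% or more relative to plate controls, in a single-dose primary screen at 18.75 µM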
EWS-Fli block – inhibitors of EWS/Fli oncoprotein transcriptional activity | A673 NR0B1-luciferase reporter, viability-normalised | inhibition, % at 12.6 µM | 0.67% of 350,000 active;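 active means mean inhibition of at least 50% after viability correction, with every replicate also passing that limit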;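 further: firefly luciferase signal divided by Alamar Blue viability fluorescence both relative to DMSO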
Mdm2-MdmX confirm – confirmation of inhibitors of human Mdm2/MdmX interaction, set 2. 99% of 740 active. AID 504601. SaOS-2 split-luciferase Mdm2/MdmX complementation, luminescence. inhibition, % at 8 µM. shares compounds with HIF-2a inh;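 active means mean inhibition of the luminescence signal across two replicates at or above 26 percent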
Target sequence (O15151 whole entry, looked up): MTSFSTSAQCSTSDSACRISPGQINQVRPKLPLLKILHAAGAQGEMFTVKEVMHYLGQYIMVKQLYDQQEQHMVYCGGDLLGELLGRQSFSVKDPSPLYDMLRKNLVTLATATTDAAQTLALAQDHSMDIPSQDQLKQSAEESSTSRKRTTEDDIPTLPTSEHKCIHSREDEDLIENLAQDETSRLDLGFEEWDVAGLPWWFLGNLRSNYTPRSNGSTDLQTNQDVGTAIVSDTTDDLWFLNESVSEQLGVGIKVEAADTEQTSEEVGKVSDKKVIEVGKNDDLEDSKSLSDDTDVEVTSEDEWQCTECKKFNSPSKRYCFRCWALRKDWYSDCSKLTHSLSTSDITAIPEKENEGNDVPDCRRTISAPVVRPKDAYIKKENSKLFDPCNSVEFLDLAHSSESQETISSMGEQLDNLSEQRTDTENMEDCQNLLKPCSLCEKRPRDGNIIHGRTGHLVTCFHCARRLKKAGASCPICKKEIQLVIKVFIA
Target sequence (Q00987 whole entry, looked up): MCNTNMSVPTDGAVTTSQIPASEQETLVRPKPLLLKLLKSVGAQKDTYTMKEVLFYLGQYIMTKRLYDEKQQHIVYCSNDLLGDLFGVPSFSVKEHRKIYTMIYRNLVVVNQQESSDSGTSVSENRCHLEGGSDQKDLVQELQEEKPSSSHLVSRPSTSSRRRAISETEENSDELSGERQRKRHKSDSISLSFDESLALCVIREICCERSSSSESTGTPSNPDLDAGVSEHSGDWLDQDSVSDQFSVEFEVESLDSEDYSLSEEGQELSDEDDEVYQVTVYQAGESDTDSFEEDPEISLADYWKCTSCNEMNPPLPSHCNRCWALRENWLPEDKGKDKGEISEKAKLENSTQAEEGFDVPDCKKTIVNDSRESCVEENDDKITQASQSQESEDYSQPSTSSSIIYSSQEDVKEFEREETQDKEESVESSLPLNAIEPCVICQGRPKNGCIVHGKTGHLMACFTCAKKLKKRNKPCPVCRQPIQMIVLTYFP
HIF-2a inh conf – confirmation of HIF-2a inhibitors; shares compounds with HIF-2a inh; 56% of 1,800 active; 786-0 RCC cells, HIF-2a luciferase reporter luminescence, overnight; inhibition, % at 18.8 µM; AID 651580;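 active means mean inhibition across four replicates of at least 40 percent at the single tested concentration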
HIF-1a counter – inhibits HIF-1a reporter, a counter-screen for HIF-2a inhibitors; MiaPaCa-2 HIF-1a luciferase reporter, desferoxamine, overnight; shares compounds with HIF-2a inh; inhibition, % at 18.8 µM; 72% of 1,800 active;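 active means mean inhibition of the reporter signal across four replicates at the single tested dose of 50% or more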
Numbers stand for hits; n = inactive; x = not tested or not shown.

SMILES	CF NFkB block	PAX8 reporter	KKLEB cytotox	HIF-2a inh	EWS-Fli block	HIF-2a inh conf	HIF-1a counter	others
CC(C)c1nnc(NC(=O)CS(=O)(=O)Cc2ccccc2)s1	n	n	n	n	n	x	x
C[C@@H]1CN([C@@H](C)CO)C(=O)c2cc(C#Cc3ccccc3F)cnc2O[C@H]1CN(C)C(=O)Cc1cccnc1	x	x	x	x	n	x	x
O=C(CCCc1nc(-c2ccccc2Cl)no1)NC1CCCC1	n	n	n	88	x	96	64
N#C/C(=C\c1ccc([N+](=O)[O-])o1)c1nc2ccccc2[nH]1	x	n	x	x	59	x	x	Mdm2-MdmX confirm=103
CCCC#Cc1cnc2c(c1)C(=O)N([C@H](C)CO)C[C@@H](C)[C@@H](CN(C)C(=O)CN1CCOCC1)O2	x	n	x	x	n	x	x
CN(C)CCCNC(=O)/C(=C\c1ccc(-c2ccc(Br)cc2)o1)NC(=O)c1ccccc1	n	n	-70	41	n	n	106
CN(C)C(=O)C[C@@H]1C=C[C@@H](NC(=O)C2CCOCC2)[C@H](CO)O1	x	x	x	x	n	x	x
CC12CCC(=O)C=C1CCC1C2CCC2(C)C1CC[C@]2(O)C(=O)CO (stereo not given in full)	n	x	n	n	n	x	x
CSc1nnc(NC(=O)c2nc(S(=O)(=O)Cc3ccccc3F)ncc2Cl)s1	95	n	-79	68	n	n	106	Mdm2-MdmX confirm=102
Cc1ccccc1C(=O)N1CCN(c2ccc(NC(=O)c3ccc4c(c3)OCCO4)cc2)CC1	n	n	n	60	n	n	72
O=C(Nc1cccc(F)c1)N1CC(=O)N2[C@@H](CO)[C@@H](c3ccc(Br)cc3)[C@@H]2C1	x	n	x	x	n	x	x
COCC#Cc1ccc2c(c1)O[C@@H](CN(C)S(=O)(=O)c1cccc(F)c1)[C@@H](C)CN([C@@H](C)CO)S2(=O)=O	x	x	x	x	n	x	x
C=CCn1c(C)cc(C(=O)CN2C(=O)c3ccccc3S2(=O)=O)c1C	n	x	n	95	x	99	104	Mdm2-MdmX confirm=74
CS(=O)(=O)N1[C@@H](C#N)[C@@H](c2ccccc2-c2ccc(F)cc2)[C@@H]1CO	x	n	x	x	n	x	x
COc1ccc(Nc2oc(COc3ccc(Cl)cc3)nc2C#N)cc1	n	n	n	50	x	n	51
COc1ccc(/C=N/NC(=O)c2cc(C34CC5CC(CC(C5)C3)C4)[nH]n2)cc1O	n	x	n	55	x	n	n
C/C=N/NC(=O)c1cc(Br)ccc1O	n	x	n	n	x	x	x
c1ccc(CN2CCC(Nc3nc(-c4cccnc4)nc4ccccc34)CC2)cc1	n	n	n	42	n	n	79
Nc1c(C(=O)N2CCOCC2)sc2nc3c(cc12)CCCC3	n	71	n	46	n	47	n
O=CC1=C(c2ccccc2)Oc2ccccc2O1	n	n	n	46	n	n	107
CCc1ccc(C(=O)Nc2nc3ccccc3[nH]2)cc1	n	76	-69	63	75	84	84
NC(=O)COc1ccc(C(=O)/C=C2/C(=O)Nc3ccccc32)cc1	n	n	n	46	n	n	n
O=C(C[C@@H]1CC[C@@H](NC(=O)C2CCC2)[C@H](CO)O1)NC1CCC1	x	n	x	x	n	x	x
Cc1cc(=O)[nH]c(N=N/C(=N/Nc2ccccc2C)c2ccccc2)n1	n	x	n	n	x	x	x	Mdm2-MdmX confirm=84
CN(C)C(=O)c1ccc(-c2ccc(C3[C@@H]4CN(Cc5cccnc5)C[C@H]3N4)cc2)cc1 (stereo not given in full)	x	n	x	x	n	x	x
SMILES	CF NFkB block	PAX8 reporter	KKLEB cytotox	HIF-2a inh	EWS-Fli block	HIF-2a inh conf	HIF-1a counter	others
COCC(=O)Nc1ccc2c(c1)[C@H]1C[C@@H](CC(=O)NCc3ccccc3F)O[C@@H](CO)[C@H]1O2	x	n	x	x	n	x	x
COc1ccc(NC(=O)Nc2ccc3c(c2)C(=O)N([C@H](C)CO)C[C@@H](C)[C@H](CN(C)Cc2ccc(C(F)(F)F)cc2)OCCCC[C@@H](C)O3)cc1	x	n	x	x	n	x	x
O=c1ccc(=O)n(-c2ccccc2)[nH]1	n	n	n	n	n	x	x
CCCCCCSc1cccc(-c2nc3ccc(Cl)cn3c2NCCCC)c1	n	n	n	n	n	x	x
N#Cc1c(NC(=O)CCCC(=O)O)sc2c1CCCCC2	n	n	n	63	x	67	n
C=C1C(=O)c2sccc2C(c2ccc(OC)c(OC)c2)C1COC(C)=O (stereo not given)	84	115	-92	87	77	99	106
O=C(O)c1cccc(COc2ccccc2Cl)c1	n	x	n	77	86	93	n	Mdm2-MdmX confirm=78
CCOCCCNCc1ccc(OC)cc1	n	x	n	n	x	x	x
CCCCS(=O)(=O)/C=C\C=C/S(=O)(=O)CCCC	84	x	-71	93	x	x	x	Mdm2-MdmX confirm=102
C/C=C/c1ccc(C2[C@H]3CNC[C@@H]2N3Cc2ccc(OC)cc2)cc1 (stereo not given in full)	x	x	x	x	n	x	x
CN1c2ccc(C3=CCCCC3)cc2[C@@H]2[C@@H](CCN2C(=O)C2CC2)[C@@H]1CO	x	x	x	x	n	x	x
OCCCNc1cc(-c2ccnc(Nc3cccc(Cl)c3)n2)ccn1	86	98	n	n	n	x	x	Mdm2-MdmX confirm=103
COc1ccc(C(C(=O)NC2CCCCC2)N(C(=O)CCl)c2ccc(Cl)cc2)cc1 (stereo not given)	97	x	-99	n	x	x	x	Mdm2-MdmX confirm=98
O=C(C[C@H]1CC[C@H]2[C@@H](COC[C@@H](O)CN2CC2CCCC2)O1)NCc1ccc(Cl)cc1	x	x	x	x	n	x	x
O=C(C[C@@H]1C[C@@H]2c3cc(NS(=O)(=O)c4ccc(F)cc4)ccc3O[C@@H]2[C@H](CO)O1)NC1CCCCC1	x	n	x	x	n	x	x
O=C(NC1CCCCC1)C(c1cccnc1)N(C(=O)CCl)c1cccc(Cl)c1 (stereo not given)	54	n	-63	62	58	98	106	Mdm2-MdmX confirm=103
Cn1cnc([N+](=O)[O-])c1S(=O)(=O)Oc1cccc2ccccc12	86	80	-79	83	n	n	66
C[C@@H]1CN([C@H](C)CO)C(=O)c2cccc(NC(=O)CCCCCC(=O)Nc3ccccc3N)c2O[C@@H]1CN(C)Cc1ccc(C(F)(F)F)cc1	x	n	x	x	n	x	x
CNC[C@H]1Oc2c(NC(=O)c3nc4ccccc4s3)cccc2C(=O)N([C@@H](C)CO)C[C@@H]1C	x	n	x	x	n	x	x
C[C@H]1CN([C@@H](C)CO)C(=O)Cc2cc(NC(=O)Nc3ccc4c(c3)OCO4)ccc2O[C@@H]1CN(C)C(=O)Nc1cccc2ccccc12	x	n	x	x	n	x	x
C[C@@H]1CCCCO[C@H](CN(C)C)[C@H](C)CN([C@H](C)CO)C(=O)c2cc(NC(=O)Cc3ccccc3)ccc2O1	x	n	x	x	n	x	x
CN1c2ccc(-c3ccccc3)cc2[C@@H]2[C@@H](CCN2C(=O)NC2CCCCC2)[C@H]1CO	x	x	x	x	n	x	x
CCN1C(=C(C#N)C#N)C=Cc2cc(C)ccc21	n	n	n	n	n	x	x
